Laboratory results reported in PubChem BioAssay (NCI).
The panel holds about 83,000 compounds, 20% with a hit somewhere; the sample as a whole holds those more often.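 Cell lines were cultured in 96-well plates, exposed to a single compound concentration, and assessed for percent growth 48 hours later.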 Active and inactive are the calls of the source. How the source made its calls: active means growth percent below 10; inactive means the rest.

Columns and labels:
Test in all cases: NCI-60 one-dose screen, 48 h (100 = growth as untreated, 0 = no growth, -100 = all killed)
Settings in all cases: 10 µM unless noted
[1] = test system: HCT-15 colon
[2] = test system: HT29 colon
[3] = test system: SNB-75 CNS
[4] = test system: SNB-19 CNS
[5] = test system: U251 CNS
[6] = test system: PC-3 prostate
[7] = test system: SK-MEL-5 melanoma
[8] = test system: UACC-62 melanoma
[9] = test system: LOX IMVI melanoma
[10] = test system: SK-MEL-28 melanoma
[11] = test system: SK-MEL-2 melanoma
[12] = test system: EKVX NSCLC
[13] = test system: SN12C renal
[14] = test system: UO-31 renal
[15] = test system: TK-10 renal
[16] = test system: ACHN renal
[17] = test system: CAKI-1 renal
[18] = test system: A498 renal
[19] = test system: CCRF-CEM leukemia
[20] = test system: MOLT-4 leukemia

Measured: growth

CC1COCC(C)N1C1=C(Cl)C(=O)c2ccccc2C1=O (stereo unspecified)
inactive: [1] 36.6% | [2] 89.7% | [3] 120% | [4] 96.4% | [5] 45.6% | [6] 47.2% | [7] 66.5% | [8] 76.6% | [10] 87% | [11] 23.9% | [12] 89.9% | [13] 81.7% | [14] 59% | [15] 75.7% | [16] 28.9% | [17] 65.4% | [18] 109% | [19] 19.4%
active: [9] 7.84%

CCN(CC)CCCC(C)Nc1ccc2cc(OC)ccc2n1 (stereo unspecified)
inactive: [1] 103% | [2] 106% | [3] 89.8% | [4] 106% | [5] 97.9% | [6] 95.4% | [7] 107% | [8] 108% | [9] 102% | [10] 108% | [11] 116% | [12] 91.4% | [13] 104% | [14] 91.3% | [15] 106% | [16] 107% | [17] 101% | [18] 84.5% | [19] 107%

Cc1cscc(C)c1=S
active: [1] 9.4% | [16] -5.99%
inactive: [2] 19.5% | [3] 108% | [4] 100% | [5] 80% | [6] 77% | [7] 90.2% | [8] 90% | [9] 70.4% | [10] 120% | [11] 11.9% | [12] 110% | [13] 87.5% | [14] 70.5% | [15] 92.4% | [17] 51.2% | [18] 128% | [19] 91.1%

COc1ccccc1-n1c(-c2cc(O)ccc2C)cn2c3c(=O)[nH]c(=O)n(C)c3nc12
active: [3] -32%
inactive: [1] 85.8% | [2] 32% | [4] 82.1% | [5] 83.8% | [6] 67.1% | [7] 77.3% | [8] 77.8% | [9] 38.9% | [10] 96.9% | [11] 89.7% | [12] 87.4% | [13] 41.6% | [14] 36.4% | [15] 99.2% | [16] 27.1% | [17] 39.8% | [18] 106% | [19] 114% | [20] 71.5%

O=C(CN1CCN(c2cc3c(cc2F)c(=O)c(C(=O)O)cn3C2CC2)CC1)N/N=C/c1ccncc1
inactive: [1] 97.5% | [2] 97.8% | [3] 89.1% | [4] 92.8% | [5] 98.8% | [6] 91.7% | [7] 96.9% | [8] 95.7% | [9] 99.8% | [10] 106% | [11] 105% | [12] 98.3% | [13] 106% | [14] 90.6% | [15] 91.6% | [16] 99.6% | [17] 93.8% | [18] 96.4% | [19] 94%

COc1cc(-c2nc(SCCC(C)C)nc(N3CCOCC3)c2C#N)cc(OC)c1OC
active: [5] 5.83%
inactive: [1] 68.3% | [2] 19.2% | [3] 53.4% | [4] 65.8% | [6] 62.3% | [7] 102% | [8] 91.4% | [9] 83.2% | [10] 108% | [11] 116% | [12] 100% | [13] 54.9% | [14] 73.9% | [15] 46.5% | [16] 101% | [17] 76.2% | [18] 108% | [19] 78.8%

COc1ccc(-c2cn(-c3ccc(Cl)cc3)c(SCC(=O)c3ccc([N+](=O)[O-])cc3)n2)cc1
inactive: [1] 92.7% | [2] 89.6% | [3] 39% | [4] 52.3% | [5] 60.6% | [6] 73.7% | [7] 88.2% | [8] 68.7% | [9] 89.1% | [10] 95.8% | [11] 73.6% | [12] 95% | [13] 78.3% | [14] 82.5% | [15] 55.9% | [16] 81.5% | [17] 76.1% | [18] 85.2% | [19] 93.8%

Cc1cc(N2CCCCC2)nc(N2CCN(CC(=O)Nc3ccc4c(ccn4Cc4ccccc4)c3)CC2)n1
active: [18] 8.63%
inactive: [1] 48.1% | [2] 12.4% | [3] 66.4% | [4] 70% | [5] 40.3% | [6] 38.7% | [7] 57.6% | [8] 56.5% | [9] 60.7% | [10] 73.7% | [11] 65.6% | [12] 62.1% | [13] 64.2% | [14] 30% | [15] 84% | [16] 76.6% | [17] 56.3% | [19] 64.5% | [20] 52.6%

CC(C)C[C@@H](C(=O)N[C@H](C(=O)OC1CCCC1)c1ccccc1)[C@H](O)C(=O)NO
inactive: [1] 58.4% | [2] 58% | [3] 101% | [4] 76.2% | [5] 45.7% | [6] 49.6% | [7] 59.8% | [8] 68.8% | [9] 54.2% | [10] 63.2% | [11] 33.2% | [12] 67.5% | [13] 86.5% | [14] 50.8% | [15] 70.4% | [16] 85.9% | [17] 76.2% | [18] 40.7% | [19] 67.8% | [20] 63.4%

Cc1ccccc1CNc1c2ccccc2nc2ccccc12
inactive: [1] 14.6% | [3] 45.3% | [4] 27.1% | [5] 21.3% | [6] 25.6% | [7] 33.9% | [8] 46.7% | [10] 58.3% | [11] 40.2% | [12] 38.4% | [13] 24.3% | [14] 15.5% | [15] 38.7% | [16] 11.6% | [17] 25.1% | [19] 17.6%
active: [2] 8.87% | [9] 9.12% | [18] -2.25%

O=C1CCCc2nc3sc4c(=O)n(-c5ccccc5Cl)nnc4c3cc21
inactive: [1] 84.3% | [2] 77.5% | [3] 114% | [4] 93% | [5] 88.5% | [6] 83.6% | [7] 87.9% | [8] 90.6% | [9] 102% | [10] 109% | [11] 95.2% | [12] 91.7% | [13] 90.4% | [14] 92.4% | [15] 95% | [16] 107% | [17] 97.6% | [18] 95.5% | [19] 85.1% | [20] 98.2%

O=C(CSc1nnc2sc(Nc3cccc(Cl)c3)nn12)c1ccc(F)cc1
inactive: [1] 92.3% | [2] 90.5% | [3] 104% | [4] 95.5% | [5] 97.9% | [6] 85% | [7] 98.5% | [8] 82.7% | [9] 91.7% | [10] 104% | [11] 102% | [12] 94.8% | [13] 98.9% | [14] 78.8% | [15] 114% | [16] 96% | [17] 71.3% | [18] 103% | [19] 91.1%

COc1ccc(C(C)=O)cc1S(N)(=O)=O
inactive: [1] 107% | [2] 86% | [3] 101% | [4] 99.7% | [5] 98.6% | [6] 85.7% | [7] 104% | [8] 94.7% | [9] 106% | [10] 106% | [11] 87.9% | [12] 106% | [13] 101% | [14] 90.7% | [15] 81.4% | [16] 102% | [17] 93.8% | [18] 101% | [19] 96.8% | [20] 86.4%

O=C1N[C@@H]2[C@@H](O)[C@@H](O)[C@H](O)C[C@H]2c2cc3c(c(O)c21)OCCO3
active: [1] -11.9% | [2] -14.5% | [3] -4.29% | [4] -10.4% | [5] -14.9% | [6] -9.66% | [7] -52.1% | [8] -13.3% | [9] -41.1% | [10] -16.4% | [11] -48.7% | [12] -14.3% | [13] -9.95% | [14] -19.7% | [15] -11.9% | [16] -14.5% | [17] 4.9% | [18] -29.7% | [19] -6.07% | [20] -0.799%

COc1ccc2c(c1)c(-c1cc(-c3cn(C)c4ccc(OC)cc34)on1)cn2C
inactive: [1] 98.6% | [2] 97.3% | [3] 97.8% | [4] 94.5% | [5] 93.7% | [6] 87.9% | [7] 81.2% | [8] 90.7% | [9] 81.8% | [10] 94.5% | [11] 118% | [12] 106% | [13] 106% | [14] 80.6% | [15] 126% | [16] 89.9% | [17] 92.8% | [18] 105% | [19] 91.3%
